For test [1], the system named is Plasmodium falciparum Sir2 (PF13_0152, Sir2A). Kind of test: pfSir2 binders on small-molecule microarrays, primary screen, biochemical, small-molecule microarray, 635 nm fluorescence (AID 1098).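 Further: score merges spot fluorescence intensity with its signal-to-noise ratio.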 The settings on record: small-molecule microarray binding, fluorescence 635 nm; higher = more signal.
Test [2] is described as follows: small-molecule microarray binders of probe aDKK1, primary screen, biochemical, biotinylated probe, 635/667 nm fluorescence (AID 1099).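 Further: score merges 667nm spot fluorescence with signal to noise across triplicate slides.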 The settings on record: higher = more signal.
The nature of test [3]: small-molecule microarray binders of probe aCHRDL2, primary screen, biochemical, biotinylated probe, 635/667 nm fluorescence (AID 1100). The settings on record: higher = more signal.
A short description of test [4]: splicing luciferase reporter signal modulators, primary screen, spliceosome inhibition project, cell-based, HEK293, splice +/- reporter (AID 1101).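 Further: HEK293 cells carrying a splicing-competent luciferase reporter gene; test concentration not given here.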 The settings on record: luminescence, 24 h, higher = more signal, called active from +8 up or from −8 down. (In general: In a reporter assay the amount or activity of a reporter protein is the signal.)
Test [5] concerns the target Fibroblast growth factor 10 (Homo sapiens) (UniProt O15520). Kind of test: FGF10 binders on small-molecule microarrays, primary screen, biochemical, small-molecule microarray, 635 nm fluorescence (AID 1102). The settings on record: FGF10 binding, fluorescence 635 nm, higher = more signal.
Test [6] relates to glycogen synthase kinase-3 (GSK3A per assay name; protocol says GSK3B). Kind of test: GSK3 binders on small-molecule microarrays, primary screen, biochemical, small-molecule microarray, 635 nm fluorescence, GSK3A (AID 1103). Further: the record names both GSK3A and GSK3B. The settings on record: small-molecule microarray binding, fluorescence 635 nm; higher = more signal.
The target of test [7] is Epidermal growth factor receptor (Homo sapiens) (UniProt P00533). Kind of test: EGFR binders on small-molecule microarrays, primary screen, biochemical, small-molecule microarray, 635 nm fluorescence (AID 1104).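 Further: score merges 667 nm emission intensity with spot signal to noise over triplicate slides.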 The settings on record: EGFR binding, higher = more signal.
Chain of Epidermal growth factor receptor (Homo sapiens) (P00533 whole entry, looked up): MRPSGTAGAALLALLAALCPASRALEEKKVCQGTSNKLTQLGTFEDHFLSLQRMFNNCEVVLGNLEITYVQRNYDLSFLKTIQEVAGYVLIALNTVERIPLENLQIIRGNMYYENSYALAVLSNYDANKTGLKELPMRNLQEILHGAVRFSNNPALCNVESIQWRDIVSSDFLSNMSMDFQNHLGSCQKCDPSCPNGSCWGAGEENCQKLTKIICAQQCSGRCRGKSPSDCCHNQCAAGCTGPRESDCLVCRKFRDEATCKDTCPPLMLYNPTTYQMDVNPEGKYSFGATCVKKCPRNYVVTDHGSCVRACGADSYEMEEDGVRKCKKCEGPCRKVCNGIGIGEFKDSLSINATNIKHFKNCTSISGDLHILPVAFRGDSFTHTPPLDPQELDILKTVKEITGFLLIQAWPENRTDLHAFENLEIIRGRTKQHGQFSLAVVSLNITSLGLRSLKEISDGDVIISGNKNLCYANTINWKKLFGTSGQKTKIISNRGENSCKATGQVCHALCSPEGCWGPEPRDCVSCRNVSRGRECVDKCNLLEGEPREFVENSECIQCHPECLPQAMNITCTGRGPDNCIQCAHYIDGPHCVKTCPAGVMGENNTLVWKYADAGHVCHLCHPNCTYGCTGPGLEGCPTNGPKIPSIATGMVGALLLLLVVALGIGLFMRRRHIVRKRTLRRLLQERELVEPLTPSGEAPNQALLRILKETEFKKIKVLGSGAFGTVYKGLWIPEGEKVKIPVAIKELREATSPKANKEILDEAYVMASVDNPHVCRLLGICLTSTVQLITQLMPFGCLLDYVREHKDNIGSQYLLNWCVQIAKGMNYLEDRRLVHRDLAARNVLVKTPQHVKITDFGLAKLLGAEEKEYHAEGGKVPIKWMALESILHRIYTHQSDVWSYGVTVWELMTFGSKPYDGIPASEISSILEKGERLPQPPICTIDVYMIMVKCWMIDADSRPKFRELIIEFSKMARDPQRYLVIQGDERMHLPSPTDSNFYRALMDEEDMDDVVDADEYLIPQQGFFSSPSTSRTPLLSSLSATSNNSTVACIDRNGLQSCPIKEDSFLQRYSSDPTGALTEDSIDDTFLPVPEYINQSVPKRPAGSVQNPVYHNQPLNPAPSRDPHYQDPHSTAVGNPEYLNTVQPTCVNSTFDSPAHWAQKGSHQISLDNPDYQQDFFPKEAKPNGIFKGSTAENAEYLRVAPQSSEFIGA
Test [8] concerns the target Follistatin-related protein 3 (Homo sapiens) (UniProt O95633). Kind of test: FSTL3 binders on small-molecule microarrays, primary screen, biochemical, small-molecule microarray, 635 nm fluorescence (AID 1105).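 Further: score merges emission near 667 nm and signal to noise per printed spot across three slides.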 The settings on record: FSTL3 binding, higher = more signal.
The target in test [9] is Dickkopf-related protein 1 (Homo sapiens) (UniProt O94907). Kind of test: DKK1 binders on small-molecule microarrays, primary screen, biochemical, small-molecule microarray, 635 nm fluorescence scan (AID 1106).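 Further: score merges emission near 667 nm with signal to noise over three replicate slides.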 The settings on record: DKK1 binding, higher = more signal.
Chain of Dickkopf-related protein 1 (Homo sapiens) (O94907 whole entry, looked up): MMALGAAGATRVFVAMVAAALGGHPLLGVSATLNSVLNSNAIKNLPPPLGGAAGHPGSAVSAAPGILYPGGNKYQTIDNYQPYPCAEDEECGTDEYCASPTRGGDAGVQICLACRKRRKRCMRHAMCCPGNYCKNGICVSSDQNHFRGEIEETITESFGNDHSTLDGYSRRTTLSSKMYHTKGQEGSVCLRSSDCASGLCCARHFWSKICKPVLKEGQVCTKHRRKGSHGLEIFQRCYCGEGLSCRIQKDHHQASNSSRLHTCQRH
Test [10] concerns Inhibin beta A chain (activin A). Kind of test: INHBA (activin A) binders on microarrays, primary screen, biochemical, small-molecule microarray, 635 nm fluorescence scan (AID 1107).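 Further: mouse activin A protein probed at 4.33 µg/mL on printed slides; score merges bound-protein fluorescence near 667 nm with spot signal-to-noise.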 The settings on record: small-molecule microarray binding, higher = more signal.
For test [11], the system named is Human papillomavirus type 1a protein E7 (residues 44-93). Kind of test: HPV1a E7 fragment binders on microarrays, primary screen, biochemical, small-molecule microarray, residues 44-93, 635 nm fluorescence (AID 1108).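 Further: E7 fragment applied at 1 µg/mL in TBST for 1 h at 4 C; score combines spot fluorescence with its signal to noise ratio.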 The settings on record: small-molecule microarray binding, fluorescence 635 nm; higher = more signal.
Test [12] in a line: modulators of HCV replicon luciferase signal, primary screen, HCV replication inhibitor project, Huh7 cells, luciferase reporter (AID 1109).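 Further: huh7 hepatoma cells harbouring a luciferase neomycin HCV replicon reporter; luciferase luminescence as measure of HCV replicon replication; test concentration not given here.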 The settings on record: 48 h, higher = more signal.
In test [13] the target is Left-right determination factor 2 (Homo sapiens) (UniProt O00292). Kind of test: LEFTY2 binders on small-molecule microarrays, primary screen, biochemical, small-molecule microarray, 635 nm fluorescence scan (AID 1110). The settings on record: LEFTY2 binding, higher = more signal.
Chain of Left-right determination factor 2 (Homo sapiens) (O00292 whole entry, looked up): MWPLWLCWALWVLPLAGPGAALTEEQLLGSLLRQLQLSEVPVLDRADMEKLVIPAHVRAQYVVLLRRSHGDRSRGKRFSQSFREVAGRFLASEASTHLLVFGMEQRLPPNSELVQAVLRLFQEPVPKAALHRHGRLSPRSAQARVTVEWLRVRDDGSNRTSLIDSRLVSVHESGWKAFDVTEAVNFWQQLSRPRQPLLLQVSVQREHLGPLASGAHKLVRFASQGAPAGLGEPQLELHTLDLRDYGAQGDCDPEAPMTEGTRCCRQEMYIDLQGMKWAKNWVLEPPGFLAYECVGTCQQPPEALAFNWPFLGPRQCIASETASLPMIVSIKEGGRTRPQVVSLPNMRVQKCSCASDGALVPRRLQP
For test [14], the target named is Calmodulin-1 (Homo sapiens) (UniProt P0DP23). Kind of test: CALM1 binders on microarrays, EGTA buffer, profiling panel, biochemical, small-molecule microarray, Cy5-labelled CALM1 (AID 1111).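 Further: labelled calmodulin applied in Tris saline Tween buffer holding calcium plus EGTA and DTT.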 The settings on record: Cy5-CALM1 binding fluorescence, higher = more signal.
The target is the same in test [15]. Kind of test: calcium-bound CALM1 binders on microarrays, profiling panel, artefact control for SMM control-protein annotation, biochemical, small-molecule microarray, Cy5-labelled CALM1, plus calcium (AID 1112).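 Further: score merges spot fluorescence with signal to noise from triplicate slides.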 The settings on record: Cy5-CALM1 binding fluorescence, higher = more signal.
A short description of test [16]: small-molecule microarray binders of probe aWnt5a, primary screen, biochemical, biotinylated probe, 635/667 nm fluorescence (AID 1113).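 Further: score merges 667 nm fluorescence intensity with signal-to-noise per printed feature.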 The settings on record: higher = more signal.
Test [17] is described as follows: small-molecule microarray binders of probe aShh, primary screen, biochemical, biotinylated probe, 635/667 nm fluorescence (AID 1114).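 Further: probe is biotin-labelled aShh protein from a stem cell growth factor screen; measures binding of labelled protein to compounds printed on the slide; score merges feature fluorescence at 667 nm with signal-to-noise.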 The settings on record: higher = more signal.
Test [18] is described as follows: small-molecule microarray binders of probe aNog, primary screen, biochemical, biotinylated probe, 635/667 nm fluorescence (AID 1115).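 Further: probe is biotinylated aNog protein used at 0.15 µg/mL for 1 h at 4 C; z-score combines 667 nm fluorescence of each spot with its signal to noise.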 The settings on record: higher = more signal.
In test [19] the target is Torsin-1A-interacting protein 1 (Homo sapiens) (UniProt Q5JTV8). Kind of test: LAP1 binders from COS7 cell lysate, primary screen, small-molecule microarray, 635/667 nm fluorescence (AID 1116). The settings on record: COS7-hLAP1 lysate binding, 635 nm fluorescence, higher = more signal.
Chain of Torsin-1A-interacting protein 1 (Homo sapiens) (Q5JTV8 whole entry, looked up): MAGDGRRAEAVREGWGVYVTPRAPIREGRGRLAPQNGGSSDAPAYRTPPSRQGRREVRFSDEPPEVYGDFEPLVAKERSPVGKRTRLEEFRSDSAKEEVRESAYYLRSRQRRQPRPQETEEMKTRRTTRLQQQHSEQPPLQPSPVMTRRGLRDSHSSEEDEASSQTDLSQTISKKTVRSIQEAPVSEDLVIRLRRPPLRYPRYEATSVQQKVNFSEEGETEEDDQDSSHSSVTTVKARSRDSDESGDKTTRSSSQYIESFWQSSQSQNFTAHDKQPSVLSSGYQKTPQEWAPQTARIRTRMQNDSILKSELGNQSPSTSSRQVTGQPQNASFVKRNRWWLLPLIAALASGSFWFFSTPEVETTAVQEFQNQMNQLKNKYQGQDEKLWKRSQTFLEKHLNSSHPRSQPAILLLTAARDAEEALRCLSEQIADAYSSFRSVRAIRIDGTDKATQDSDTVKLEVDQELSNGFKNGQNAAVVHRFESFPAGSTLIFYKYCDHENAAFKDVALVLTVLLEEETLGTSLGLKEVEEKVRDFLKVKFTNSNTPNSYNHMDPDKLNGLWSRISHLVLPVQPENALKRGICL
Test [20] deals with Alpha-bungarotoxin (Bungarus multicinctus) (UniProt P60615). Kind of test: alpha-bungarotoxin binders on microarray, profiling panel, artefact control for SMM control protein annotation, biochemical, small-molecule microarray, Alexa647 label, 635/667 nm fluorescence (AID 1117). The settings on record: alpha-BTX-A647 binding fluorescence, higher = more signal.
Chain of Alpha-bungarotoxin (Bungarus multicinctus) (P60615 whole entry, looked up): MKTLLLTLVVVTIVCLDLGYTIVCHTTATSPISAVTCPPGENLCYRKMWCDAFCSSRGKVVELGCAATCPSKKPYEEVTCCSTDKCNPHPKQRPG

Data on five compounds can be found in PubChem BioAssay.

Active and inactive are the calls of the source.

Chain of Follistatin-related protein 3 (Homo sapiens) (O95633 whole entry, looked up): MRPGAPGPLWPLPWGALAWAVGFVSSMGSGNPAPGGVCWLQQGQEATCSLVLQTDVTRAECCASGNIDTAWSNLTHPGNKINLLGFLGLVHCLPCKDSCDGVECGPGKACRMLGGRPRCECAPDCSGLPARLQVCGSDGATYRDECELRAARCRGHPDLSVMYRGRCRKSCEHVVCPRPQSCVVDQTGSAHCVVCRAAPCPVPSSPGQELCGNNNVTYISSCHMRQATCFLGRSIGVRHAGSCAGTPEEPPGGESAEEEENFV
Chain of Fibroblast growth factor 10 (Homo sapiens) (O15520 whole entry, looked up): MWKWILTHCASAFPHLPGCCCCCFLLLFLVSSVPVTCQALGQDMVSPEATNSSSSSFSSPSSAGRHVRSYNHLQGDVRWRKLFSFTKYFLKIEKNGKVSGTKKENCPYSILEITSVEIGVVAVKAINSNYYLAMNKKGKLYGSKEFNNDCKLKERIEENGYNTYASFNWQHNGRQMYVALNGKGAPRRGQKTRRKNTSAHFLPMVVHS

Take `COc1c(C)cc(-c2cc3c(c(CCc4ccccc4)n2)[Si](C(C)C)(C(C)C)OC3)cc1C`: the composite z-score was -0.615 in [1]; 0.335 in [2]; 0.156 in [3]; 0.513 in test [5]; 0.723 in test [6]; 0.927 in [7]. In addition, the composite z-score in test [8] was 0.567; in test [9], 0.162; in test [10], 0.474; in test [11], 0.804; in test [13] it was 0.474; in test [14], -0.354. Moreover, the composite z-score in test [15] is -0.381; in test [16] it was -0.152; in [17], -0.131; in test [18] it was 0.162; in test [19], 0.0693; in test [20] it was -0.382. In addition, the z-score in test [4] is -1.28 (inactive); in test [12], 0.336.

With `C[N+](C)(C)CCCCNC(=O)[C@@H]1C[C@@H]2C(=O)NCC(=O)N2[C@@H]1c1cccc(OCCO)c1`, the composite z-score in test [1] was 0.594; in test [2], -0.365; in [3], -0.211; in [5], 1.16; in test [6], 0.68; in test [7], 0.627. The composite z-score in [8] was 1.39; in test [9] it was 1.72; in [10], -0.0907; in [11] it was 0.299; in [13] it was 1.08; in test [14], -0.189. Further, the composite z-score in test [15] is -0.131; in test [16], 0.0519; in test [17], 0.0756; in test [18], 0.145; in test [19] it was 1.66; in test [20], 1.89. In addition, the z-score was -1.49 (inactive) in [4] and 0.703 in [12].

`C=CC[C@]1(C(=O)N2CCCCC2)COC(c2ccc(OCCCO)cc2)=N1`: the composite z-score in test [1] is -0.0697; in [2], -0.0336; in [3], 0.83; in test [5], -0.621; in test [6], -0.217; in test [7], -1. For the same compound, the composite z-score in test [8] is -1.32; in test [9] it was -0.358; in [10] it was 1.28; in [11], 0.0296; in test [13], -0.727; in test [14], -1.56. In addition, the composite z-score was -0.29 in test [15]; -0.176 in test [16]; -0.138 in test [17]; 0.179 in test [18]; 1.01 in [19]; -0.212 in [20]. Further, the z-score in test [4] was 0.682 (inactive); in test [12], -1.1.

Regarding `COc1ccc([Si](C)(C)[C@@H]2[C@@H](CC(=O)N3CCC[C@H]3CO)O[C@]3(C(=O)N(Cc4ccc(I)cc4)c4ccccc43)[C@H]2C)cc1`, the composite z-score in test [1] was 0.648; in test [2], -0.0319; in [3], 0.0052; in test [5] it was 0.637; in test [6], 1.29; in test [7], 0.743. The composite z-score was found to be 1.23 in test [8]; 1.13 in test [9]; 0.752 in test [10]; 0.152 in test [11]; 0.46 in test [13]; 1.51 in test [14]. Further, the composite z-score was 1.15 in [15]; -0.165 in [16]; 0.0611 in [17]; 0.201 in test [18]; 0.252 in [19]; 1.31 in test [20]. The z-score was -1.62 (inactive) in test [4] and -2.22 in test [12].

In the case of `COC(=O)C(CC#Cc1ccc2c(c1)[C@]1(C(=O)N2)[C@H](c2ccccc2OCCO)N2[C@H](c3ccccc3)[C@H](c3ccccc3)OC(=O)[C@H]2[C@@H]1C(=O)N1CCCCCCC1)C(=O)OC`, the composite z-score in test [1] was 2.12; in test [2], 3.07; in test [3], 1.7; in test [5], 1.55; in [6], 1.47; in test [7], 1.91. The composite z-score in test [8] was determined as 1.77; in test [9], 2.52; in test [10], 1.79; in test [11], 1.48; in test [13], 1.73; in [14] it was 3.07. Besides, the composite z-score turned out to be 1.76 in [15]; 1.46 in [16]; 2.72 in test [17]; 3.54 in test [18]; 5.82 in test [19]; 3.89 in test [20]. The z-score in test [4] is -1.09 (inactive); in [12] it was -1.95.
